Measurements taken from PubChem BioAssay (NCATS).
The other results are listed elsewhere or left out. Activity calls are given as the source filed them. Calls come from the whole dose curve; as a rule, active = well fitted inhibition curve with a large enough effect; inconclusive = small, poorly fitted or top-dose-only effect, or another doubt; inactive = no such curve, though single readings can be large or run the other way.

Target: Vitamin D3 receptor (Homo sapiens) (UniProt P11473)
Assay: qHTS for Inhibitors of the vitamin D receptor (VDR): Hit Validation using a Fluorescein Assay (AID 602200)
Details: VDR-coactivator binding, fluorescein fluorescence polarization
Description: The vitamin D receptor (VDR) is a ligand-activated transcription factor and is partially responsible for the regulation of the endocrine system. This includes the transcriptional regulation of genes involved in the production of the parathyroid hormone (PTH) and the regulation of the blood calcium level. High levels of PHT can cause hypercalcemia in the case of primary and tertiary hyperparathyroidism. The VDR-mediated gene regulation, activated by its ligand 1,25-dihydroxyvitamin D3 (1,25-(OH)2D3), is governed by the recruitment of coactivators. Our hypothesis is that small molecules, with the ability to inhibit the interaction between VDR and certain coactivators, are able to selectively modulate VDR-mediated transcription. Our long term objective is the application these VDR-coactivator inhibitors to study the role of VDR-coactivator binding for specific VDR regulated genes. Ultimately, these molecules can be developed into new treatments for hypercalcemic hyperparathyroidism. No small molecule or non-peptide inhibitors are known for the VDR-coactivator interaction.
In a collaboration between the University of Wisconsin, Milwaukee and the NIH Chemical Genomics Center (NCGC) a HTS-compatible enzymatic assay was developed. The assay uses fluorescence polarization as its read-out to measure the inhibition between VDR and coregulator peptide SRC2-3 exerted by small molecules. This assay was used to screen the NIH Molecular Libraries Small Molecule Repository (MLSMR). The HTS assay detects polarization at 665 nm emitted by the Alexa Fluor 647 dye. This validation assay measures polarization of fluorescein emission at 521 nm
NIH Chemical Genomics Center [NCGC]
NIH Molecular Libraries Probe Centers Network [MLPCN]
Assay Submitter (PI): Alexander Arnold, University of Wilwaukee
Four microliter of either 1.5 uM VDR-LBD, 5 uM LG19078, and 5 nM SRC2-3 Fluorescein (all final concentrations) in columns 1, 2, and 5 to 48 or 5 nM SRC2-3 Fluorescein in columns 3 and 4 are dispensed into black medium-binding solid bottom Greiner plates. Both solutions are kept at 4 deg C and protected from light and dispensed using a Kalypsys dispenser. Then 23 nl of compounds and controls are added with Kalypsys pintool. […] Plate is centrifuged at 1000 RPM for 15 seconds to remove any residual bubbles. The plate is then incubate at ambient room temperature for 2 hours. It is then read on the Envision for a fluorescent polarization read-out (Ex 495 nm/Em 520 nm)
Potency is the fitted concentration of half-maximal effect.

Chain of Vitamin D3 receptor (Homo sapiens) (P11473 whole entry, looked up): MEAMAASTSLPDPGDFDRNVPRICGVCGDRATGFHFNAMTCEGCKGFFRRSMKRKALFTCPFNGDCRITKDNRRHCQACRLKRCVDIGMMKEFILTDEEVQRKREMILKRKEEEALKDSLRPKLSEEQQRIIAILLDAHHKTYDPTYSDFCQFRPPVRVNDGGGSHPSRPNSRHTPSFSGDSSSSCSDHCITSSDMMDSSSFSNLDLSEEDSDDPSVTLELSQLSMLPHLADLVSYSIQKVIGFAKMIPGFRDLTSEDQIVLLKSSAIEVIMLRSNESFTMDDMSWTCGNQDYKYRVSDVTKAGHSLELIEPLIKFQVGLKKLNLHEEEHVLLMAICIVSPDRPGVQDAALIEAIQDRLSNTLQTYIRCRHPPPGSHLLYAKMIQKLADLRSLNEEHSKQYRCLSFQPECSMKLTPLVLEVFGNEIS

| SMILES | Potency |
| --- | --- |
| COC(=O)c1sc(-c2ccc(C(C)(C)C)cc2)cc1NC(=O)/C=C/C(=O)O | 14.1 µM (active) |
| Cc1ccc(O)c(NC(=O)CCS(=O)(=O)c2nc(-c3ccc4c(c3)OCO4)cc(C(F)(F)F)n2)c1 | 6.31 µM (active) |
| O=C(Nc1nc(-c2ccncc2)cs1)C1COc2ccccc2O1 (stereo not given) | 3.16 µM (active) |
| CCCCS(=O)(=O)c1oc(-c2cccs2)nc1S(=O)(=O)c1ccccc1 | 3.16 µM (active) |
| O=C(/C=C/c1ccccc1)c1ccccc1O | 14.1 µM (active) |
| CCOc1ccc(N(Cc2ccccc2)C(=O)c2nc(S(C)(=O)=O)ncc2Cl)cc1 | 3.55 µM (active) |
| Cc1ccc(-c2nc3ccccn3c2Nc2c(C)cccc2C)o1 | 28.2 µM (active) |
| CC(=O)N(C1=C(Cl)C(=O)c2ccccc2C1=O)c1ccc(C(=O)O)cc1 | 2.82 µM (active) |
| CCOC(=O)c1sc(=S)n2c1[nH]c(=O)c1ccc(C(=O)OC)cc12 | 6.31 µM (active) |
| O=C(/C=C/c1ccc(Cl)c([N+](=O)[O-])c1)c1cccnc1 | 2.51 µM (active) |
| Cc1cc(C)nc(S/C=C/C(=O)c2ccccc2)n1 | 3.55 µM (active) |
| COc1ccc(OCc2nnc3n2N=C(c2ccccc2)C(CC(=O)O)S3)cc1 (stereo not given) | 1.12 µM (active) |
| Cc1cccc(Oc2c([N+](=O)[O-])c(=O)n(C)c3ccccc23)c1 | 20 µM (active) |
| CC(=O)N1CC[n+]2c(-c3ccc([N+](=O)[O-])cc3)csc21 | 3.98 µM (active) |
| O=C(Nc1ccccc1)c1nnsc1S(=O)(=O)c1ccc(Cl)cc1 | 7.08 µM (active) |
| CC1CCN(C(=S)c2ccc(-c3ccc(Cl)cc3Cl)o2)CC1 | 25.1 µM (active) |
| O=C1C=C(c2ccc(Cl)cc2)C(=O)N1Nc1ccccc1 | 1.78 µM (active) |
| C[C@@H](NC(=O)OC(C)(C)C)c1nnc(S(=O)(=O)Cc2ccccc2)o1 | 17.8 µM (active) |
| c1ccc2c(C[n+]3csc4ccccc43)cccc2c1 | 7.08 µM (active) |
| O=c1[nH]c(/C=C\c2cccc(C(F)(F)F)c2)nc(O)c1[N+](=O)[O-] | 10 µM (active) |
